# From PubChem BioAssay AID1645838 (ICCB-Longwood Screening Facility, Harvard Medical School, 2021)
# Among all 2,000 compounds or so, about 100 (5%) were called active. This is one part of a sample in which actives are shown more often than they occur. Cut-off read from the data, not from the text of the source: active = z-score above about 2; inactive = the rest.
# Experiment: modulators of mitochondrial supercomplex assembly, cell-based, luminescence, Hoechst nuclei count (AID 1645838);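 note: control cybrid cells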;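 for z-score: higher means more mitochondrial supercomplex formation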
# Details: Cells, luminescence/Hoechst cell count ratio, supercomplex reporter; for z-score: stronger effect = higher value; for cell count: measured here: cell number, Hoechst nuclei count
# [1] = library stock concentration (final well concentration not given) 46 uM
# [2] = library stock concentration (final well concentration not given) 278 uM
# [3] = library stock concentration (final well concentration not given) 1.67 mM
# [4] = library stock concentration (final well concentration not given) 10 mM
# [5] = library stock concentration (final well concentration not given) 80 uM
# [6] = library stock concentration (final well concentration not given) 400 uM
# [7] = library stock concentration (final well concentration not given) 2 mM
smiles,measurement,setting,value
O=C(C(=O)c1ccc(Cl)cc1)c1ccc(Cl)cc1,z-score,[1],0.501 (inactive)
same,z-score,[2],0.0434 (inactive)
same,z-score,[3],0.0353 (inactive)
same,z-score,[4],-0.186 (inactive)
same,cell count,[1],6500
same,cell count,[2],6290
same,cell count,[3],6800
same,cell count,[4],6380
NC(=NCC[C@H](N)C(=O)O)NO,z-score,,-0.121 (inactive)
same,cell count,,4620
CCCCC/C=C\C/C=C\C/C=C\C/C=C\CCCCNC(=O)c1ccc(O)cc1,z-score,,-0.229 (inactive)
same,cell count,,5700
CCC(=C(CC)c1ccc(O)cc1)c1ccc(O)cc1,z-score,[5],0.303 (inactive)
same,z-score,[6],0.161 (inactive)
same,z-score,[7],-0.198 (inactive)
same,z-score,[4],-1.11 (inactive)
same,cell count,[5],5780
same,cell count,[6],5910
same,cell count,[7],5930
same,cell count,[4],5450
CCN(CC)c1ccc(C=NNC(=O)c2ccc(O)cc2)cc1,z-score,[1],-0.275 (inactive)
same,z-score,[2],-0.201 (inactive)
same,z-score,[3],-0.4 (inactive)
same,z-score,[4],2.2 (active)
same,cell count,[1],6830
same,cell count,[2],6590
same,cell count,[3],6690
same,cell count,[4],3360
CC(OC1OCCN(Cc2n[nH]c(=O)[nH]2)C1c1ccc(F)cc1)c1cc(C(F)(F)F)cc(C(F)(F)F)c1 (centres undefined),z-score,[5],-0.483 (inactive)
same,z-score,[6],-0.157 (inactive)
same,z-score,[7],-0.324 (inactive)
same,z-score,[4],1.44 (inactive)
same,cell count,[5],5120
same,cell count,[6],5200
same,cell count,[7],4790
same,cell count,[4],2820
CCCCCCCC/C=C\CCCCCCCC(=O)N[C@@H](CO)C(=O)O,z-score,,0.0618 (inactive)
same,cell count,,5160
NCC(=O)Nc1ccc(-n2nc(C(F)(F)F)cc2-c2ccc3c(ccc4ccccc43)c2)cc1,outcome,library stock 10 mM,inactive; censored for cell count
same,z-score,[5],-0.354 (inactive)
same,z-score,[6],-0.201 (inactive)
same,z-score,[7],4.63 (active)
same,cell count,[5],6120
same,cell count,[6],5230
same,cell count,[7],2710
Cc1nnsc1C(=O)Nc1ccc(-n2nc(C(F)(F)F)cc2C(F)(F)F)cc1,z-score,,0.284 (inactive)
same,cell count,,4970
CCCCCCCCCCCCCCC(=O)NCCO,z-score,[1],-0.0121 (inactive)
same,z-score,[2],0.19 (inactive)
same,z-score,[3],-0.219 (inactive)
same,z-score,[4],0.291 (inactive)
same,cell count,[1],6780
same,cell count,[2],6410
same,cell count,[3],7210
same,cell count,[4],6620
CC(=O)c1cccc(NC(=O)CN2CCc3cc4c(cc3C2)OCCCO4)c1,z-score,[5],0.0242 (inactive)
same,z-score,[6],0.451 (inactive)
same,z-score,[7],-0.169 (inactive)
same,z-score,[4],0.0588 (inactive)
same,cell count,[5],4960
same,cell count,[6],4830
same,cell count,[7],4760
same,cell count,[4],4740
COc1cc2nc(N3CCCN(C)CC3)nc(NC3CCN(Cc4ccccc4)CC3)c2cc1OC,z-score,,-0.382 (inactive)
same,z-score,[1],-0.481 (inactive)
same,z-score,[2],-0.471 (inactive)
same,z-score,[3],0.298 (inactive)
same,z-score,[4],10.9 (active)
same,cell count,,5260
same,cell count,[1],6510
same,cell count,[2],6560
same,cell count,[3],5890
same,cell count,[4],2180
COc1cc2c(NC3CCN(CC4CCCCC4)CC3)nc(N3CCCN(C(C)C)CC3)nc2cc1OCCCN1CCCCC1,outcome,library stock 10 mM,inactive; censored for cell count
same,z-score,[5],-0.365 (inactive)
same,z-score,[6],-0.622 (inactive)
same,z-score,[7],0.193 (inactive)
same,cell count,[5],6230
same,cell count,[6],6560
same,cell count,[7],4370
COc1cc2c(NC3CCN(C(C)C)CC3)nc(C3CCCCC3)nc2cc1OCCCN1CCCC1,z-score,[1],-0.551 (inactive)
same,z-score,[2],-0.34 (inactive)
same,z-score,[3],-0.454 (inactive)
same,z-score,[4],0.796 (inactive)
same,cell count,[1],6710
same,cell count,[2],5680
same,cell count,[3],6450
same,cell count,[4],1730
CCCCCC(=O)CC[C@H]1C(=O)C=C[C@@H]1C/C=C\CCCC(=O)O,z-score,,1.09 (inactive)
same,cell count,,5090
CC(C)(C)OC(=O)N1CCC(OC2CCNCC2)CC1,z-score,[5],0.0198 (inactive)
same,z-score,[6],0.196 (inactive)
same,z-score,[7],0.447 (inactive)
same,z-score,[4],0.428 (inactive)
same,cell count,[5],4690
same,cell count,[6],4710
same,cell count,[7],4640
same,cell count,[4],4420
Cc1cc(CS(=O)(=O)c2ccccc2)cc(OCc2ccc(CN3CCCC3CO)cc2)c1 (centres undefined),z-score,[1],-0.0615 (inactive)
same,z-score,[2],-0.164 (inactive)
same,z-score,[3],-0.0708 (inactive)
same,z-score,[4],-0.221 (inactive)
same,cell count,[1],5870
same,cell count,[2],5750
same,cell count,[3],5420
same,cell count,[4],5130
CCCCCCCCCCCCC/C=C/[C@@H](O)[C@H](CO)NC(=O)CCCCC,z-score,,-0.258 (inactive)
same,cell count,,5330
Cc1ccc(NC(=O)CCCCCC(=O)Nc2ccccc2N)cc1,z-score,,1.29 (inactive)
same,cell count,,4790
Cc1ccc(C(=O)NCCCCCC(=O)Nc2ccccc2N)cc1,z-score,[5],0.128 (inactive)
same,z-score,[6],0.271 (inactive)
same,z-score,[7],0.708 (inactive)
same,z-score,[4],4.86 (active)
same,cell count,[5],5180
same,cell count,[6],5260
same,cell count,[7],4840
same,cell count,[4],3070
CN(C)c1ccc(C(=O)NCCCCCCC(=O)NO)cc1,z-score,,6.25 (active)
same,cell count,,3650
CN(C)c1ccc(C(=O)NCCCCCC(=O)NO)cc1,z-score,,0.156 (inactive)
same,cell count,,5320
CC(/C=C/C(=O)NO)=C\[C@@H](C)C(=O)c1ccc(N(C)C)cc1,outcome,,inactive; censored for cell count
CCOC(=O)NCCCC(=O)NCCc1ccccc1,z-score,[1],-0.07 (inactive)
same,z-score,[2],-0.00876 (inactive)
same,z-score,[3],-0.143 (inactive)
same,z-score,[4],-0.14 (inactive)
same,cell count,[1],5970
same,cell count,[2],5710
same,cell count,[3],5220
same,cell count,[4],5550
CCCCC[C@H](O)/C=C/[C@@H]1[C@@H](CCCCCCC(=O)O)[C@H](O)C[C@@H]1O,z-score,,-0.12 (inactive)
same,cell count,,5440
CC(C)CC[C@@H](O)[C@@H](C)C1CCC2C3CC=C4C[C@@H](O)CC[C@]4(C)C3CC[C@@]21C (some centres undefined),z-score,,-0.379 (inactive)
same,cell count,,5080
COC(=O)CCC[C@H](O)[C@H](O)CO,z-score,,-0.313 (inactive)
same,cell count,,5480
CCCCCC/C=C\CCCC(=O)CC(=O)N[C@H]1CCOC1=O,z-score,,0.196 (inactive)
same,cell count,,5220
CCCCC(C)(C)[C@H](O)/C=C/[C@H]1[C@H](O)CC(=O)[C@@H]1CCCCCCC(=O)O,z-score,,-0.22 (inactive)
same,cell count,,5310
O=C(O)c1cc(C(F)(F)F)ccc1N1CCC(OCc2ccccn2)C1 (centres undefined),z-score,[5],-0.188 (inactive)
same,z-score,[6],-0.142 (inactive)
same,z-score,[7],-0.236 (inactive)
same,z-score,[4],-0.254 (inactive)
same,cell count,[5],6080
same,cell count,[6],6070
same,cell count,[7],6240
same,cell count,[4],5970
CCCCC[C@H](O)/C=C/[C@H]1CCC(=O)[C@@H]1C/C=C\CCCC(=O)O,z-score,,0.602 (inactive)
same,cell count,,5430
CCC(NC(=O)c1c(C)c(-c2ccccc2)nc2ccccc12)c1ccccc1 (centres undefined),z-score,[5],-0.542 (inactive)
same,z-score,[6],-0.315 (inactive)
same,z-score,[7],-0.402 (inactive)
same,z-score,[4],-0.409 (inactive)
same,cell count,[5],7010
same,cell count,[6],6770
same,cell count,[7],6520
same,cell count,[4],5870
Cc1c(-c2ccc(-c3ccccc3F)cc2)nc2ccc(F)cc2c1C(=O)O,outcome,library stock 10 mM,inactive; censored for cell count
same,z-score,[5],-0.011 (inactive)
same,z-score,[6],9.53 (active)
same,z-score,[7],9.71 (active)
same,cell count,[5],5350
same,cell count,[6],2330
same,cell count,[7],1790
Cc1c(Cc2ccc3ccccc3n2)c2cc(F)ccc2n1CC(=O)O,z-score,[5],-0.574 (inactive)
same,z-score,[6],-0.436 (inactive)
same,z-score,[7],-0.171 (inactive)
same,z-score,[4],-0.183 (inactive)
same,cell count,[5],6030
same,cell count,[6],6070
same,cell count,[7],6110
same,cell count,[4],5700
